Screens deposited in PubChem by National Center for Advancing Translational Sciences (NCATS).
This is a sample that favours compounds with a hit; in the whole collection about 0.45% have one here.
FMDV RLuc: shows antiviral activity in FMDV Renilla assay. FMDV replicon cells, Renilla luciferase signal. actives 0.32% (n = 120,000). Potency, µM (doses to about 57.5 µM), for inactives: top-dose activity change, negative = inhibition, usual class: inhibitors; further: nearly all actives have a fitted effect of over 55% in size
FMDV antiviral: antivirals against foot and mouth disease virus; FMDV antiviral cell assay, firefly luciferase signal; Potency, µM (highest dose often 57.5 µM), for the others: top-dose activity change, negative = inhibition, most hits filed as inhibitors; actives 0.23% (n = 120,000); AID 1745856; further: nearly all actives have a fitted effect of over 60% in size
* hit, by the source's call; ? = inconclusive; [ ] = remark or other dose. The call rests on the fitted dose curve. On the % scale 0 is the no-effect control and ±100 the full control effect; potency means the concentration at half of the fitted maximal effect.

SMILES	FMDV RLuc	FMDV antiviral
Cc1ccc(OCC(O)Cn2c(N)nc3c2c(=O)n(C)c(=O)n3C)cc1 (stereo unspecified)	-13.9%	2.8%
CCN1CCN(C(C(=O)O)c2c[nH]c3cc(NC(=O)c4ccccc4)ccc23)CC1 (stereo unspecified)	0.7%	12.6µM*
COc1ccccc1Nc1nc2ccccc2nc1NS(=O)(=O)c1ccc(Cl)s1	2.2%	0.9%
CCc1c(C)sc2c1CCN(Cc1ccccc1C#N)C2c1ccccc1 (stereo unspecified)	16.4%	18.4%
COc1ccc(NC2=NC(C(=O)Nc3ccc(C)c(C)c3)CC(=O)N2)cc1 (stereo unspecified)	-10.2%	-6.2%
COc1ccc(Nc2nc3ccccc3nc2NS(=O)(=O)c2ccc(C)cc2)cc1	96.5%	13.0%
Cc1ccc(S(=O)(=O)N2CCC3(CC2)N=C(c2cccs2)C(=O)N3)cc1	-13.8%	-15.0%
COc1ccc(F)c(CNCCc2c(C)[nH]c3ccc(OC)cc23)c1	8.1%	-13.7%
COc1ccc(C)cc1NC(=O)CCn1nc(-c2cccs2)oc1=O	-14.2%	-10.9%
O=C(CN1C(=O)c2ccccc2S1(=O)=O)c1ccc(-c2ccc(Br)cc2)cc1	-10.4%	32.6%
Cc1cccc(N2CCN(c3ncnc4c3nc3n4CCCCC3)CC2C)c1 (stereo unspecified)	2.51µM*	2.82µM*
CC(=O)Nc1ccc(NC(=O)C(C)OC(=O)c2ccc3c(c2)NC(=O)CS3)cc1 (stereo unspecified)	-9.7%[1.06 µM]	3.3%
O=S(=O)(Nc1nc2ccccc2nc1Nc1cccc(F)c1)c1cccc(Cl)c1	3.98µM*	3.55µM*
COc1ccc(C(=O)Nc2nc(-c3nnn(-c4ccc(F)cc4F)c3C)ns2)cc1	15.2%	43.3%
O=C(Nc1ccc(SCc2cccnc2)cc1)c1ccc2c(c1)OCCCO2	17.8µM*	?
Nc1ccccc1C(=O)NCCCNC(=O)c1cnccn1	2.0%	4.9%
Cc1ccc(CNC(=O)c2cnccn2)s1	6.2%	3.8%
Cc1c(O)ccc2c(CN3CCN(c4cccc(C(F)(F)F)c4)CC3)cc(=O)oc12	12.6µM*	12.6µM*
CC(OC(=O)c1ccc2c(c1)NC(=O)CS2)C(=O)c1ccccc1 (stereo unspecified)	14.1%	84.1%
COc1cc(F)ccc1-c1ccc(=O)n(Cc2cccc(F)c2)n1	35.5%	76.8%
Cc1nc2sc3c(c2c(-c2ccc(Cl)cc2)c1C(N)=O)CCC3	-7.9%	-8.1%
O=C1C(=C(c2ccccc2)c2ccccc2)C(Cl)C(Cl)(Cl)c2ccccc21 (stereo unspecified)	11.2µM*	?
COc1ccccc1CNC(=O)Cn1c(=O)oc2cc(S(=O)(=O)N3CCC(C)CC3)ccc21	?	28.2µM*
COc1ccc(C(NC(=O)CSc2ccc(Br)cc2)c2nccn2C)cc1 (stereo unspecified)	-19.8%	-33.2%
Fc1ccccc1-c1ccc(CNCC2CCNCC2)o1	-28.2%	-8.5%
SMILES	FMDV RLuc	FMDV antiviral
Cc1nn(Cc2ccc(F)cc2)c(C)c1NC(=O)c1cc(-c2cccs2)on1	?	35.5µM*
C=CCOc1nc2c(c(=O)n(Cc3ccc(Br)cc3)c(=O)n2C)n1C	-11.6%	-1.6%
CCOc1ccccc1NC(=O)CN(C)S(=O)(=O)c1ccc2nc(C)sc2c1	31.6µM*	?
CN(CCNC(=O)C1CCN(CC(F)(F)F)CC1)C1CC1	8.3%	-5.8%
COC(=O)c1ccc(CO/N=C/c2ccc(OCc3ccc(Cl)cc3)c(OC)c2)cc1	3.9%	252.2%
CC(C)CCn1c(SCCc2ccccc2)nc2c1c(=O)n(C)c(=O)n2C	-2.6%	5.3%
CC(C)[C@H](NC(=O)OC(C)(C)C)C(=O)NC[C@H](CC(=O)O)c1ccc(Cl)cc1	-3.1%	5.2%
CC(=O)N1CCN(Cc2csc(-c3ccc(C(F)(F)F)cc3)n2)CC1	12.6µM*	20µM*
COc1ccc(CNC(=O)C(C)OC(=O)c2ccc3c(c2)NC(=O)CS3)cc1OC (stereo unspecified)	?	25.1µM*
O=C(NC1CCCCCC1)c1ccc2ncsc2c1	20.8%	101.2%
CCc1nnc2sc(-c3ccc(CNC(=O)c4ccc(F)cc4)cc3)nn12	-4.8%	3.4%
Cc1c(C)c2ccc(OCC(=O)Nc3nc4ccccc4[nH]3)cc2oc1=O	-7.1%	6.2%
Cn1c(=O)n(Cc2ccccc2)c(=O)c2sc3c(c21)COC(C)(C)C3	-1.2%	3.7%
Cc1ccc(/C=C/C(=O)O)cc1Cl	0.7%	15.3%
Fc1ccc(-c2ccc(CNCC3CCNCC3)o2)cc1	-28.5%	-27.3%
Cc1ccc(N2C(=O)CSC23C(=O)N(CC(=O)Nc2ccc(C(C)C)cc2)c2ccccc23)cc1C (stereo unspecified)	-26.5%	?
COc1ccc(CCNC(=O)c2ccc3c(c2)N(Cc2ccccc2)C(=O)CS3=O)cc1OC (stereo unspecified)	3.8%	0.3%
Cc1cnc2c(S(=O)(=O)N3CCCCC3)cccc2c1	98.5%	45.8%
Cc1ccccc1-n1nc(CO)c(C(=O)NCC(c2ccccc2)c2ccccc2)n1	8.91µM*	?
CCOc1ccc(C(=O)Nc2nc(C)cs2)cc1OCC	-5.9%	162.3%
Cc1cc(C)nc(NC(=O)Nc2cccc(Cl)c2C)c1	-6.6%	9.2%
COc1ccccc1-c1cc2nc(C)c(CCC(=O)Nc3cc(C)ccc3C)c(C)n2n1	-13.2%	35.5µM*
